Casp1 inh: blocks human caspase-1 allosterically or competitively; P29466; Caspase-1 enzyme, Ac-WEHD-AFC fluorogenic rate; Potency, µM (doses to about 57.5 µM), for the others: at the highest dose activity change, negative = inhibition, hits mostly inhibitors; actives 0.03% (n = 75,000); AID 900;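 also: plate controls were vehicle for no effect and no substrate for full effect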
HEK293 cAMP cs: counter-screen for TSHR agonists: cAMP increase in parental HEK293. Potency, µM (top dose mostly 57.1 µM), for the others: top-dose activation, actives largely listed as activators. AID 938. parental HEK293 CNG cAMP sensor, membrane potential fluorescence. actives 2.5% (n = 73,000); also: % of control where 0% means no effect; nearly all actives have a fitted effect of over 55% in size
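Parental HEK 293 cells stably expressing a cAMP-gated CNG channel were loaded with membrane potential dye containing 100 uM RO 20-1724 for 60 min. Compound added for 30 min; depolarization read as fluorescence intensity at 590 nm.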
ERK AVP block: vasopressin-driven ERK pathway inhibition | HEK293-V1b, vasopressin-stimulated pERK AlphaScreen | Potency, µM (series often up to 57.5 µM), for the others: at the highest dose activity, negative = inhibition, usual class: inhibitors | actives 0.99% (n = 72,000); also: % is scaled to controls: 0 for no effect and ±100 for the full control effect; nearly all actives have a fitted effect of over 55% in size
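Overnight-seeded V1b-HEK293 cells in 1% FBS got compound, then vasopressin (25 nM final, 5 min, 37C), then lysis buffer. AlphaScreen detection of phospho-ERK; activity normalized to basal and full-stimulation controls.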
TSHR agonist: activates the human thyroid stimulating hormone receptor | P16473 | HEK293-CNG-TSHR cells (CNG channel as cAMP sensor), membrane potential dye, cAMP | Potency, µM (titrated, usually from 57.1 µM), for the others: at the highest dose activation, usual class: activators | actives 0.48% (n = 73,000) | AID 926; active = well fitted activation curve with a large enough effect in the main read-out, with a control signal flat, not every such curve was filed as active; inconclusive = small, poorly fitted or top-dose-only effect, or a change in a side signal; inactive = no such curve, though single readings can be large or run the other way; % of control where 0% means no effect;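 also: the control signal comes from parental cells without the receptor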
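HEK 293 cells stably expressing TSHR and a cAMP-gated CNG channel; parental CNG-only cells as counterscreen. Cells preloaded 60 min with membrane potential dye plus 100 uM RO 20-1724, then compound 30 min; fluorescence read at 590 nm.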
Caspase-7 inhib: allosteric or competitive inhibitors of human caspase-7. P55210. recombinant caspase-7, Ac-DEVD-AFC fluorescence rate. Potency, µM (top dose mostly 57.5 µM), without a hit: at the top dose activity change, negative = inhibition, usual class: inhibitors. actives 0.02% (n = 75,000); active = well fitted inhibition curve with a large enough effect in the main read-out, with a control signal flat, not every such curve was filed as active; inconclusive = small, poorly fitted or top-dose-only effect, or a change in a side signal; also: % of control where 0% means no effect
15-hLO inh: inhibitors of human 15-lipoxygenase (ALOX15) | purified 15hLO-1, xylenol orange hydroperoxide absorbance | P16050 | actives 1.4% (n = 74,000) | Potency, µM (doses to about 57.1 µM), for the others: top-dose activity change, negative = inhibition, actives largely listed as inhibitors; also: % is scaled to controls: 0 for no effect and ±100 for the full control effect; nearly all actives have a fitted effect of over 55% in size
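Readout: Fe(III)-xylenol orange absorbance, 573-to-405 nm ratio as reaction progress. Enzyme 40 nM purified human 15hLO-1, substrate 50 uM arachidonic acid, 6 min RT after 15 min compound preincubation; Hepes pH 7.5 buffer with Triton X-100.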
The depositor's hits bear a star; ? = inconclusive; . = no result given; [ ] = another dose, or the depositor's remark. Compounds with a hit are over-represented: about 4.8% of the library has one in this group of screens. Unless noted, calls follow the shape of the dose curve; as a rule, active = well fitted curve in the direction sought with a large enough effect; inconclusive = small, poorly fitted or top-dose-only effect, or another doubt; inactive = no such curve, though single readings can be large; an effect the other way counts as inactive or inconclusive. Potency is read from the fitted curve at half-maximal effect.

SMILES | Casp1 inh | HEK293 cAMP cs | ERK AVP block | TSHR agonist | Caspase-7 inhib | 15-hLO inh
CCOC(=O)c1oc2ccc(Br)cc2c1CSc1nnc(C)s1 | -4.3% | 31.6µM* | 12.5% | ? | -1.0% | -26.0%
O=C1c2ccccc2C(=O)N1CCCc1nc(-c2ccccn2)no1 | 0.4% | -0.5% | -1.1% | -2.3% | 1.0% | -1.7%
COC(=O)C(N)CS (stereo not given) | -2.0% | . | -4.6% | . | -0.4% | -2.9%
COCCN(CCOC)c1nc(C)nc2c1nc(-c1ccccc1)n2CC1CCN(C)CC1 | -3.7% | 22.7% | -15.1% | 8.6% | -7.0% | 3.3%
CCOC(=O)c1cc2sc(C)cc2n1CC(=O)N1CCc2ccccc21 | -1.5% | 7.94µM* | 12.1% | ? | -0.4% | -2.4%
CC(CC1C(C#N)=C(N)SC(N)=C1C#N)c1ccccc1 (stereo not given) | -3.7% | 6.0% | -1.9% | -6.7% | -4.5% | 15.8µM*
O=S(=O)(Nc1cccnc1)c1cccc2cccnc12 | -0.8% | 2.8% | . | -3.7% | -1.7% | -9.1%
CN(C)S(=O)(=O)c1ccc(S(=O)(=O)N(Cc2ccco2)Cc2ccccc2Cl)cc1 | -2.8% | 12.6µM* | 3.4% | ? | 0.5% | -6.6%
O=C(Oc1ccccc1)N1CCC[C@@]2(CCN(c3ccccn3)C2)C1 | -0.4% | ? | 17.9% | ? | 0.0% | 3.4%
O=C1OCCC1Sc1nc(-c2ccccc2)cs1 (stereo not given) | -0.4% | -4.2% | -18.1% | -7.2% | -1.6% | -3.2%
O=c1[nH]c2ccccc2n1CCCSCCCn1c(=O)[nH]c2ccccc21 | -4.5% | 23.5% | 31.6µM* | . | -1.6% | -2.3%
CC(=O)N(c1ccc2oc(=O)sc2c1)S(=O)(=O)c1cccs1 | -1.9% | -14.9% | 4.8% | 14.2% | 2.3% | 10µM*
Cn1cccc1Cc1nnc(SCC(=O)N2CCc3ccccc32)n1CCc1ccccc1 | -3.8% | 8.0% | 15.8µM* | 10.6% | -12.3% | -23.3%
CN1CCN(c2ncc3nc(-c4cc(F)cc(F)c4)c(=O)n(-c4ccccc4)c3n2)CC1 | 0.2% | -35.6% | 50.1% | ? | 1.4% | ?
Nc1cc(C(=O)O)ccc1N1CCCCCC1 | 4.6% | 0.7% | -18.0% | 1.5% | -1.8% | -25.3%
O=C(N[C@@H](c1ccccc1)[C@@H]1C[C@H]1C(=O)NCc1ccccc1)OCc1ccccc1 | -0.7% | 12.6µM* | 14.5% | ? | 0.3% | .
Oc1ccc(N=Cc2ccc(O)c(O)c2)cc1 | -18.3% | -0.5% | ? | -13.5% | -25.6% | 12.6µM*
CCC/C=C(\CCC)C(NC(=O)C(C)(C)C)c1ccc(C(=O)OC)cc1 (stereo not given) | 2.5% | 15.8µM* | 16.1% | ? | -3.6% | .
CCn1c2ccccc2c2cc(Nc3cc(C)nc4ncnn34)ccc21 | -4.0% | 12.8% | 25.1µM* | . | -12.4% | -23.9%
CN1CCN(c2ncc3nc(-c4cccc(C#N)c4)c(=O)n(C[C@H]4CCCO4)c3n2)CC1 | . | -7.4% | 2.9% | -7.2% | ? | -6.5%
COc1cc2c(C#N)c(N3CCN(c4ccccc4OC)CC3)nc(N)c2c(N)n1 | -4.0% | -6.7% | 25.1µM* | -10.1% | -2.4% | -5.2%
O=C(NC1CCCCCC1)C1c2ccccc2C(=O)N1Cc1ccco1 (stereo not given) | 0.1% | 12.6µM* | 20.6% | ? | 2.1% | 2.6%
Cn1c(=O)c2c(nc(CN3CCN(C(=O)c4ccco4)CC3)n2CCCc2ccccc2)n(C)c1=O | -3.1% | 1.8% | . | -6.6% | 0.2% | 1.6%
CCCCN1CCC(n2c(=O)[nH]c3ccccc32)CC1 | 2.6% | 18.5% | -4.1% | . | -0.3% | 26.2%
O=C(Oc1ccccc1)N1CCC2(CCCN(c3ccccn3)C2)CC1 | -3.5% | 20µM* | 4.0% | ? | -4.5% | -7.4%
SMILES | Casp1 inh | HEK293 cAMP cs | ERK AVP block | TSHR agonist | Caspase-7 inhib | 15-hLO inh
N#Cc1cccc(NC(=O)N2CCC3(CC2)CCN(C(=O)c2ccco2)CC3)c1 | -1.4% | -1.8% | -20.4% | 4.9% | 0.0% | -4.6%
CN1CCN(c2ncc3ncc(=O)n(CCc4ccccc4)c3n2)CC1 | -12.0% | 7.8% | 25.1% | 3.1% | -18.4% | 1.7%
CCc1nc(N2CCC(C)CC2)c2oc3ccccc3c2n1 | -2.0% | 15.8µM* | 19.9% | ? | -1.9% | -16.4%
COc1ccc(CN(C(=O)CN2C(=O)COc3ccccc32)C2CCCC2)c(OC)c1 | -4.4% | 20µM* | -3.0% | ? | -0.9% | 4.3%
Nc1nc2c(ncn2[C@@H]2O[C@H](CO)[C@@H](O)[C@H]2O)c(=O)[nH]1 | 3.2% | . | -17.6% | . | 1.4% | -2.8%[25.6 µM]
CC(=O)c1c(C(C)=O)c(C)n(-c2ccc(C(=O)O)cc2)c1C | -13.2% | 5.3% | -7.6% | -1.5% | -24.3% | 24.2%
Cc1cc(O)c(C(C)(C)C)cc1Sc1cc(C(C)(C)C)c(O)cc1C | -4.9% | ? | ? | ? | -9.6% | ?
COC(=O)C1=C(C)NC(C)=C(C(=O)OC)C1C1CC=CCC1 (stereo not given) | -3.6% | 20.6% | . | 20µM* | -1.2% | -14.2%
CC(C)CCNC(=O)C(c1ccco1)N(Cc1cccs1)C(=O)Cn1nnc2ccccc21 (stereo not given) | -5.0% | 6.31µM* | -13.7% | ? | 1.1% | -7.5%
C[C@H](NC(=O)[C@@H]1C[C@H]1[C@@H](NC(=O)OCc1ccccc1)c1ccccc1)c1ccccc1 | -1.3% | ? | -5.4% | ? | -1.4% | 0.8%
COc1ccc(O[C@H]2C=C[C@@H](c3ccccc3)O[C@H]2CO/N=C2/[C@H]3O[C@@H]3[C@@H](O)[C@H]3[C@H]2CCn2c(=O)n(-c4ccccc4)c(=O)n23)cc1 | -2.0%[11.5 µM] | ? | 29.7%[11.5 µM] | ? | -1.0%[11.5 µM] | -3.2%[11.4 µM]
CC1=C(C(=O)Nc2ccccc2)C(c2ccco2)C(C#N)=C(SCC(=O)OC(C)C)N1 (stereo not given) | -9.3% | 20µM* | -0.4% | ? | -7.2% | -23.1%
CCC1=C/C(=C/N(C)c2ccccc2)C(=O)S1 | -12.4% | 14.6% | 15.5% | 11.3% | -7.9% | 25.1µM*
O=C1c2ccc(O)c(O)c2C(=O)c2c(O)ccc(O)c21 | -2.6% | . | 3.16µM* | . | -22.6% | 0.251µM*
CCN(C(=O)c1c(-c2ccccc2)noc1C)c1ccccc1 | -0.3% | 7.8% | -9.4% | 10µM* | 0.3% | 4.1%
Cc1ccc(-c2nnc3n2N=C(c2ccc(Br)cc2)CS3)cc1 | -0.6% | 15.3% | -15.0% | 10.6% | -2.7% | -5.9%
N[C@@H](C(=O)O)c1ccc(O)c(C(=O)O)c1 | -0.1% | -0.2% | -13.6% | 5.9% | 0.9% | -8.9%[25.6 µM]

High-throughput results as filed in PubChem BioAssay.
